# Measured values taken from PubChem BioAssay AID1645853 (Buhrlage Lab, Dana-Farber Cancer Institute and Novartis …, 2021).
# The campaign covered roughly 47,000 compounds. About 2,000 (4.3%) were called active. Shown is part of a subset that was picked to be rich in actives. Values without a mark were called inactive. No stated cut-off is given here; in the data, active means inhibition above about 30%; inactive means the rest.
# Target: Ubiquitin carboxyl-terminal hydrolase 8 (Homo sapiens) (UniProt P40818)
# Sequence (P40818 whole entry, looked up): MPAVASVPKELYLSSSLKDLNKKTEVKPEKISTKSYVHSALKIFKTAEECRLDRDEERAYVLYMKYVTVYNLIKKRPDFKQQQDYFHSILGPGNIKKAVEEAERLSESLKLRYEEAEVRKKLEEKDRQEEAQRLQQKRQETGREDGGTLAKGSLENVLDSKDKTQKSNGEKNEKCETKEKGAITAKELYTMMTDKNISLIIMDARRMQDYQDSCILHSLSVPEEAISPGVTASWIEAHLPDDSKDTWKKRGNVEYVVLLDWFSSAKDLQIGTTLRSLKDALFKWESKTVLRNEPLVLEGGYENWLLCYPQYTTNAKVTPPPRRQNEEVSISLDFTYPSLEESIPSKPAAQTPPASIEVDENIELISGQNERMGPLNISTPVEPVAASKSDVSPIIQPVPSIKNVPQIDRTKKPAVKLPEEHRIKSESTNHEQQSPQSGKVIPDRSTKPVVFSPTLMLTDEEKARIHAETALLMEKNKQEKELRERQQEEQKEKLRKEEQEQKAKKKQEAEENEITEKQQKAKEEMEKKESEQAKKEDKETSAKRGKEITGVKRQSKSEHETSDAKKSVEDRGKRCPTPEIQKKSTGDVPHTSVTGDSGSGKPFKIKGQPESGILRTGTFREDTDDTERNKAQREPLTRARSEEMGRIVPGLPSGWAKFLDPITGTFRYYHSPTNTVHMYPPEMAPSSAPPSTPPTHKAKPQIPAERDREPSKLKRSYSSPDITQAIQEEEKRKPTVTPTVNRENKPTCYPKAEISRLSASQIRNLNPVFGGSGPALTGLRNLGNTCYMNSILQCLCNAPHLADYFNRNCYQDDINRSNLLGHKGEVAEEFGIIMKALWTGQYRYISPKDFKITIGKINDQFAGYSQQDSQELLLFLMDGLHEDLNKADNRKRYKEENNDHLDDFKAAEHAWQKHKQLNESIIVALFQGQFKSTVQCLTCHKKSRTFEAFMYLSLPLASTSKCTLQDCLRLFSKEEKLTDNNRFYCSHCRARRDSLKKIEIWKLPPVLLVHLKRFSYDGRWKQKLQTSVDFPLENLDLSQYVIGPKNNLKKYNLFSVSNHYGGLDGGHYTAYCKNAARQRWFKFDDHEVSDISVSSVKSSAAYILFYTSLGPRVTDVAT
# Assay: inhibitors of human USP8 deubiquitinase (AID 1645853)
# Conditions: purified USP8, Ub-rhodamine cleavage fluorescence, 30 min; at 20 µM; hits give high values
row,SMILES,inhibition
1,Cc1ccc(Cn2nccc2NC(=O)c2cc(-c3ccccc3)on2)cc1,14.1%
2,CN1C(=O)C(C)(C)COc2ccc(NS(=O)(=O)c3ccccc3Cl)cc21,0.668%
3,O=C(CSc1ncn[nH]1)NCc1ccc2c(c1)OCO2,19.2%
4,Cc1cc(=O)n(CC(=O)NCc2ccccc2)c(N2CCCC2)n1,2.35%
5,COc1ccccc1CNC(=O)c1c(O)c2cccnc2n(-c2ccccc2)c1=O,80.6% (active)
6,Cc1ccc(NC(=O)Cn2cccc(S(=O)(=O)N3CCCCCC3)c2=O)c(C)c1,-3.12%
7,COc1cccc(C2C3=C(CC(C)(C)CC3=O)Nc3ccccc3N2C(=O)Cc2ccccc2)c1 (stereo not given),2.23%
8,CCc1cc(C2CCCN2C(=O)c2cc(-c3ccccc3F)no2)on1 (stereo not given),0.852%
9,CCN1C(=O)CCC12CCCN(S(=O)(=O)c1cccc(C)c1)CC2 (stereo not given),-101%
10,Cc1csc(C2(NC(=O)Cc3cc(C)on3)CCCC2)n1,74.9% (active)
11,O=c1c(S(=O)(=O)c2cc(F)cc(F)c2)c[nH]c2ccc(F)cc12,4.59%
12,Cc1ccccc1-c1nc(-c2cn(CC(=O)Nc3ccccc3)cn2)no1,64.4% (active)
13,COc1cc(C(=O)N(c2ccccn2)C2CCCCC2)cc(OC)c1OC,-3.54%
14,COc1ccc(CNC(=O)CSc2nnc3c4ccccc4nc(-c4ccco4)n23)cc1,-1.03%
15,CC1(C)CC(=O)c2ccc(OCC(=O)Nc3ccccc3)cc2O1,5.38%
16,O=C(NC1CCN(Cc2ccccc2)CC1)c1cn2c(n1)CCCC2,-18.5%
17,Cc1nn(-c2ccccc2)c(C)c1S(=O)(=O)N1CCN(c2ccccn2)CC1,-28.5%
18,Cc1cccc(NC(=O)N2CCCC3(CCCN3C)C2)c1 (stereo not given),-319%
19,CC(C)C(=O)N1CCN2[C@H](C[C@@H](C(=O)N(C)C)[C@]23C(=O)Nc2ccccc23)C1,18.9%
20,CCOC(=O)c1cc(S(=O)(=O)Nc2ccc(OC)c(Cl)c2)cn1C,11.8%
21,O=C(Nc1ccccc1)N1CCN(c2ncccc2-c2nnc(C3CC3)o2)CC1,-5.37%
22,CCOC(=O)c1cc2c(ccn2C)n1CC(=O)Nc1ccc2c(c1)OCCO2,32.8% (active)
23,CC(C)c1nnc(NC(=O)C2CC(=O)N(CCc3ccc(F)cc3)C2)s1 (stereo not given),-27.4%
24,Cc1cc(C)cc(NC(=O)Cn2cnc(-c3nc(C)cs3)c2)c1,-4.24%
25,COc1ccc(NC(=O)c2cc(S(=O)(=O)N3CCCCCC3)cn2C)cc1,0.0121%
26,COc1cccc(C2c3[nH]c4ccccc4c3C[C@@H]3C(=O)N(Cc4ccc5c(c4)OCO5)CC(=O)N23)c1 (stereo not given in full),13.4%
27,O=C(c1cnn(-c2ccc(Cl)cc2)n1)c1cccs1,2.7%
28,CC(c1ccccc1)n1c(CCCNC(=O)C2CCCCC2)nc2ccccc21 (stereo not given),-8.43%

row,SMILES,inhibition
1,Cc1cccc(C(=O)Nc2ccc(-n3c(C)nc4ncccc4c3=O)cc2C)c1,5.93%
2,COc1cccc(CNC(=O)Cn2cnc(S(=O)(=O)N3CCCC3)c2)c1,19%
3,O=C(Nc1ccc2c(c1)OCO2)N1CCCCCC1,5.28%
4,O=C(Nc1ccc2cn[nH]c2c1)c1cnn(-c2ccccc2)n1,59.1% (active)
5,COC(=O)C1CCN(C(=O)CC[C@H]2CNC(=O)[C@@H]3[C@@H](CCN3Cc3ccc(C)cc3)N2C)CC1,35.8% (active)
6,CN1CCN(c2ncc(NC(=O)c3ccc(C(F)(F)F)cc3)cn2)CC1,-15.2%
7,Cc1nc2cc(-c3noc(-c4sc(C)nc4C)n3)ccc2o1,7.81%
8,O=C(Cc1ccc(F)cc1)Nc1ccccc1Cc1ccccc1,19.3%
9,O=C(NCC(=O)N1CCC2(CC1)NCCc1[nH]cnc12)c1ccc(Br)cc1,18.8%
10,COc1ccc2nc3c(cc2c1)CN(Cc1ccccc1)C(=O)O3,20.1%
11,COCCN1Cc2c(C(=O)N3CCCCC3)ncn2-c2ccccc2S1(=O)=O,-27.7%
12,CC(C)Cc1cc(-c2nn3c(-c4ccccc4Cl)nnc3s2)n[nH]1,-0.275%
13,COc1cc2c(cc1OC)CN(C(=O)c1cc(=O)c3ccccc3o1)CC2,3.84%
14,CS(=O)(=O)c1ccc(CN2CCC3(C/C=C/Cc4ccccc4OCC(=O)NC3)CC2)cc1,-3.81%
15,COc1cc(NC(=O)CSc2nc3ccncc3[nH]2)cc(OC)c1,1.79%
16,Cc1ccc(Nc2nc(NCC(=O)Nc3cc(C)ccc3C)nc(Nc3ccc(C)cc3)n2)cc1,38% (active)
17,O=C1NCCCCC1NS(=O)(=O)c1ccc2c(c1)OCCCO2 (stereo not given),-2.35%
18,CCC(=O)c1ccc(OCC(=O)Nc2ccc3nc(C)sc3c2)cc1,-13%
19,COc1ccc(N2CC(c3nnc(NC(=O)CCc4ccccc4)s3)CC2=O)cc1 (stereo not given),43.3% (active)
20,Cc1nc(-c2ccccc2)sc1-c1nc(-c2ccccc2)ncc1S(=O)(=O)c1ccccc1,63.3% (active)
21,N=C(N)C1CN(Cc2ccccc2)C(=O)NC1=O (stereo not given),-100%
22,Cn1cc(-c2nc(C(=O)Nc3ccc(F)cc3)cs2)c2cccnc21,30.4% (active)
23,CCC1=N[C@@]2(CC[C@@H]3CN(C(=O)Nc4ccc(CC)cc4)C[C@@H]32)C(=O)N1C,-21.1%
24,NC(=O)c1ccc(CN2CCC3(CC2)CC3c2nc(-c3cccc(Cl)c3)no2)cc1 (stereo not given),-39.4%
25,COC(=O)c1ccc(C2Oc3ccccc3CN2c2ccccc2Cl)cc1 (stereo not given),22%
26,COc1cccc(NC(=O)CN2CCN(c3nc4ccc([N+](=O)[O-])cc4s3)CC2)c1,-52.2%
27,COc1ccc(OCC(=O)Nc2noc(-c3ccccc3)n2)cc1,15.1%
